Screening results as filed in PubChem.
Most compounds without a hit are left out; they make up all but 7.6% or so of the library.
SW480 rereplic: A quantitative high throughput screen for small molecules that induce DNA re-replication in SW480 colon adenocarcinoma cells. SW480 DNA re-replication, Hoechst DNA content imaging, 48 h. Potency, µM (titrated, usually from 46.1 µM), for the others: at the highest dose re-replication activation, most hits filed as activators. 340,000 tested, 1.8% active. AID 624297, 2012; further: potency means the concentration at half of the fitted maximal effect; % of control where 0% means no effect; nearly all actives have a fitted effect of over 55% in size
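Image-based read-out: total Hoechst fluorescence of nuclei (405 nm excitation, 500-530 nm emission), with hits raising the fraction of high-intensity nuclei. SW480 colon cells incubated 48 hr with compounds at 37 C.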
MCF10A rerep: A quantitative high throughput screen for small molecules that induce DNA re-replication in MCF 10a normal breast cells | 350,000 tested, 2.9% active | Potency, µM (top dose mostly 46.1 µM), for inactives: at the top dose activity, positive = re-replication, hits mostly activators | AID 624296, 2012 | MCF 10A DNA re-replication, Hoechst nuclear intensity, 48 h; further: potency means the concentration at half of the fitted maximal effect; % of control where 0% means no effect; nearly all actives have a fitted effect of over 50% in size
KB-V1 cytotox: qHTS assay for MDR1-selective chemotherapeutics: Primary screen using the drug-selected MDR subline cells KB-V1; KB-V1 MDR cells viability, CellTiter-Glo, 72 h; Potency, µM (top dose mostly 46.1 µM), hits mostly cytotoxic; 400,000 tested, 3.4% active; AID 1347076, 2019; further: potency means the concentration at half of the fitted maximal effect; on the % scale 0 is the no-effect control and ±100 the full control effect; nearly all actives have a fitted effect of over 60% in size
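KB-V1 cells (P-gp-expressing MDR subline of KB-3-1) in phenol-red-free DMEM with 10% FBS were exposed to library compounds over a concentration series for 72 h at 37 degrees C. Viability read by CellTiter-Glo luminescence; concentration-effect curves fitted after normalization.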
KCNH2 3.1 block: qHTS for Inhibitors of KCHN2 3.1: Mutant qHTS | Potassium voltage-gated channel subfamily H member 2, brain isoform KCNH2 3.1 (human) | U2OS KCNH2 3.1, thallium flux FluxOr; active compounds read low | activity change, % (tested at about 1.8 µM) | 340,000 tested, 0.95% active | AID 720553, 2013;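 active means maximum activity change below -70%; inconclusive means maximum activity change from -70% to -50%; inactive means maximum activity change above -50%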;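 further: thallium influx rate constant from kinetic fluorescence after stimulation buffer; on the % scale 0 is the no-effect control and ±100 the full control effect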
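Thallium flux via FluxOr fluorescence (Red40 quencher, 45 min loading) in U2OS cells virally expressing the KCNH2 3.1 isoform (1.77 x 10^8 /mL virus, overnight at 37 C). Rate constants from 2-min kinetic reads post-stimulation, normalised to positive and negative controls.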
hERG WT inh: qHTS for Inhibitors of KCHN2 3.1: Wildtype qHTS | 340,000 tested, 0.37% active | Voltage-gated inwardly rectifying potassium channel KCNH2 (Homo sapiens), Q12809 | AID 720551, 2013 | activity change, % at 1.84 µM | U2OS, BacMam KCNH2, thallium flux FluxOr; active compounds read low;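 active means maximum activity change below -70%; inconclusive means maximum activity change between -70% and -50%; inactive means maximum activity change above -50%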; further: on the % scale 0 is the no-effect control and ±100 the full control effect
Target sequence (Q12809 whole entry, looked up): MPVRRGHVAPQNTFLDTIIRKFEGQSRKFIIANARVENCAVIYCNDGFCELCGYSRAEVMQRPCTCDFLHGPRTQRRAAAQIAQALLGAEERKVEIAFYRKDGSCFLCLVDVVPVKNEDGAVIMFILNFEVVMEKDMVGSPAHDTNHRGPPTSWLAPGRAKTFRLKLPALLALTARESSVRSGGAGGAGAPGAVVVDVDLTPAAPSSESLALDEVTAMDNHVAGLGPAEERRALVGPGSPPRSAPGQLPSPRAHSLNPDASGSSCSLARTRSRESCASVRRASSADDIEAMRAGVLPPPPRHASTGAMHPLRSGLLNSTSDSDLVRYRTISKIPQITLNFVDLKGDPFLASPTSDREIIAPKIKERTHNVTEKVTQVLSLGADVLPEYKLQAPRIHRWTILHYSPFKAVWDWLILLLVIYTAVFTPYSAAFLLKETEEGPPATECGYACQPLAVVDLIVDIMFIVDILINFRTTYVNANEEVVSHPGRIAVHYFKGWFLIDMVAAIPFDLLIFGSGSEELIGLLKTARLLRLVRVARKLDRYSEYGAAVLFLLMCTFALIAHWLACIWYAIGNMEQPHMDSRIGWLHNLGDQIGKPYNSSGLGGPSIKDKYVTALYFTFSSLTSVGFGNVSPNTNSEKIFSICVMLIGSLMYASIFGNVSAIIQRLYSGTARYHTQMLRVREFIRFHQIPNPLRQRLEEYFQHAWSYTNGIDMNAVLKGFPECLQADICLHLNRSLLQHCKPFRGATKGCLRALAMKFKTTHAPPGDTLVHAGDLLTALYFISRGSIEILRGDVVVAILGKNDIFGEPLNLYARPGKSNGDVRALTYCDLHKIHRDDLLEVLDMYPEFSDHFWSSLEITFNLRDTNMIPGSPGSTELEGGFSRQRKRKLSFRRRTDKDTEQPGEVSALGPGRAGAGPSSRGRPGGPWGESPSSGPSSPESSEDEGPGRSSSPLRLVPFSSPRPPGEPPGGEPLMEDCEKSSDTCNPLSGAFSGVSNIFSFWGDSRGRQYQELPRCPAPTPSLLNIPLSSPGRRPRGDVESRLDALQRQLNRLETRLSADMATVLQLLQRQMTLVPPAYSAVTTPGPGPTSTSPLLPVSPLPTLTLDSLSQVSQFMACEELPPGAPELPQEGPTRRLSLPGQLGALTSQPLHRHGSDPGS
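U2OS cells transduced with wild-type KCNH2 virus are loaded with FluxOr dye for 45 min, and thallium flux is measured in kinetic reads before and after stimulation buffer. Rate constants are normalized to DMSO controls.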
KB-3-1 cytotox: qHTS assay for MDR1-selective chemotherapeutics: Primary screen using the parental adenocarcinoma cell KB-3-1; KB-3-1 viability, CellTiter-Glo ATP luminescence, 72 h; Potency, µM (series often up to 46.1 µM), usual class: cytotoxic; 400,000 tested, 1.4% active; AID 1347075, 2019; further: potency means the concentration at half of the fitted maximal effect; on the % scale 0 is the no-effect control and ±100 the full control effect; nearly all actives have a fitted effect of over 60% in size
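Luminescent ATP read-out (CellTiter-Glo) measures survival of drug-naive KB-3-1 cells after 72 h compound exposure at 37 °C. Titration series was screened from lowest to highest concentration, with DMSO vehicle plates as background controls.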
Starred values were filed as active, the others as inactive; ! = not confirmed by another sample; [ ] = dose if it differs, or a comment. Unless noted, the call rests on the fitted dose curve; in most records, active means well fitted curve in the direction sought with a large enough effect; inconclusive means small, poorly fitted or top-dose-only effect, or another doubt; inactive means no such curve, though single readings can be large; an effect the other way counts as inactive or inconclusive.

Results for CCCCNc1nc2c(c(=O)n(C)c(=O)n2C)n1CC(O)COc1ccccc1C (centres undefined) ?
KB-V1 cytotox: inactive; KB-3-1 cytotox: inactive

What do the screens show for `CCCCC[C@H]1CN(CCc2ccccc2)C(=O)[C@@H]1CC(=O)NCc1ccc(OC)cc1`?
SW480 rereplic: 5.1%[9.22 µM]; MCF10A rerep: 23.0%; KB-V1 cytotox: 18.4µM*!; KCNH2 3.1 block: -1.5; hERG WT inh: 1.2; KB-3-1 cytotox: inconclusive

How did Cc1cc(Oc2ccc(C(C)(C)C)cc2)nc(N2CCOCC2)n1 do in these assays?
SW480 rereplic: -1.5%; MCF10A rerep: inconclusive; KB-V1 cytotox: inactive; KCNH2 3.1 block: 2.5; hERG WT inh: 5.5; KB-3-1 cytotox: inactive

How did Nc1cnn(C2OC(CO)C(O)C2O)c(=O)n1 (centres undefined) do in these assays?
SW480 rereplic: -5.0%; MCF10A rerep: 1.0%; KB-V1 cytotox: 4.11µM*; KCNH2 3.1 block: -4.7; hERG WT inh: 7.8; KB-3-1 cytotox: 2.31µM*

What do the screens show for `O=C1C2=C(Nc3ccccc3SC2c2ccc(C(F)(F)F)cc2)c2ccccc21` (centres undefined)?
KB-V1 cytotox: 16.4µM*; KB-3-1 cytotox: inconclusive

Results for Cc1ccccc1OCCN1C(=O)NC2(CCc3ccccc32)C1=O (centres undefined) ?
SW480 rereplic: 1.3%; MCF10A rerep: -0.7%; KB-V1 cytotox: 23.1µM*; KCNH2 3.1 block: -1.0; hERG WT inh: -5.9; KB-3-1 cytotox: inactive

What do the screens show for `CC(CNC(=O)Cn1ncc2c3ccccc3n(Cc3cccc(Cl)c3)c2c1=O)c1ccccc1` (centres undefined)?
KB-V1 cytotox: inconclusive; KB-3-1 cytotox: inactive

Results for C=C(C)CSc1cc(C)c(C#N)c2nc3ccccc3n12 ?
SW480 rereplic: inconclusive; MCF10A rerep: 5.8µM*; KB-V1 cytotox: inactive; KCNH2 3.1 block: -2.0; hERG WT inh: inactive; KB-3-1 cytotox: inactive

Results for Cc1ccc(-n2[nH]c(C)c(/C=N/Nc3ccc([N+](=O)[O-])cc3[N+](=O)[O-])c2=O)cc1C ?
SW480 rereplic: 1.6%; MCF10A rerep: 14.6µM*; KB-V1 cytotox: 13µM*; KCNH2 3.1 block: -9.2; hERG WT inh: -13.0; KB-3-1 cytotox: inconclusive

How did O=Cc1cc(Cl)ccc1OCCN1CCC(Cc2ccccc2)CC1 do in these assays?
SW480 rereplic: -0.8%; MCF10A rerep: inconclusive; KB-V1 cytotox: inactive; KCNH2 3.1 block: -104.7*; hERG WT inh: inconclusive; KB-3-1 cytotox: inconclusive

What do the screens show for `CCOC(=O)N1CCN(C(=O)/C(=C\c2cccs2)NC(=O)c2cccs2)CC1`?
SW480 rereplic: -6.0%; MCF10A rerep: 6.7%; KB-V1 cytotox: inactive; KCNH2 3.1 block: -16.1; hERG WT inh: -2.5; KB-3-1 cytotox: inactive

Results for COc1cccc(C(=O)CSc2nnc(COc3cccc4cccnc34)o2)c1 ?
SW480 rereplic: 5.17µM*; MCF10A rerep: 6.51µM*; KB-V1 cytotox: inactive; KCNH2 3.1 block: 14.1; hERG WT inh: -1.4; KB-3-1 cytotox: inactive

How did O=[N+]([O-])c1cccc(CP(=O)(c2ccccc2)c2ccccc2)c1 do in these assays?
SW480 rereplic: 1.6%; MCF10A rerep: 12.3%; KB-V1 cytotox: 20.6µM*; KCNH2 3.1 block: 37.5; hERG WT inh: -2.1; KB-3-1 cytotox: inactive

Results for O=[N+]([O-])c1cnn(-c2nc(-c3ccco3)cc(C(F)(F)F)n2)c1 ?
SW480 rereplic: 18.4µM*; MCF10A rerep: 14.7%; KB-V1 cytotox: inactive; KCNH2 3.1 block: 12.1; hERG WT inh: -5.8; KB-3-1 cytotox: inactive

Results for O=C(c1c(Cl)nc2sccn12)N1CCN(c2cccc(Cl)c2)CC1 ?
SW480 rereplic: 2.91µM*; MCF10A rerep: 4.11µM*; KB-V1 cytotox: inconclusive; KCNH2 3.1 block: -0.4; hERG WT inh: -26.2; KB-3-1 cytotox: 1.64µM*

How did CC[C@H](NC(=O)/C=C/[C@H]1O[C@@H](n2cc(C)c(=O)[nH]c2=O)C[C@@H]1O)c1ccccc1 do in these assays?
KB-V1 cytotox: inactive; KB-3-1 cytotox: inactive

What do the screens show for `O=C(O)c1cccc(-c2ccc(/C=N/n3cnnc3)o2)c1`?
SW480 rereplic: -14.9%; MCF10A rerep: 2.8%; KB-V1 cytotox: inactive; KCNH2 3.1 block: 7.6; hERG WT inh: 1.4; KB-3-1 cytotox: inactive

Results for CC1(C(=O)NCc2ccccc2Br)CCN1Cc1ccccc1OC(F)F (centres undefined) ?
KB-V1 cytotox: 23.1µM*; KB-3-1 cytotox: inactive

How did Cc1cccc2sc(NNC(=O)c3ccc(S(=O)(=O)N4CCCC(C)C4)cc3)nc12 (centres undefined) do in these assays?
SW480 rereplic: 7.31µM*; MCF10A rerep: inconclusive; KB-V1 cytotox: inactive; KCNH2 3.1 block: -9.5; hERG WT inh: -11.7; KB-3-1 cytotox: 5.17µM*

How did CN1CCN(CCCOc2ccc(-c3ccccc3)cc2)CC1 do in these assays?
SW480 rereplic: 8.8%; MCF10A rerep: inconclusive; KB-V1 cytotox: inactive; KCNH2 3.1 block: -90.2*; hERG WT inh: 51.7; KB-3-1 cytotox: inactive

How did CCN(CC)c1ccc(/C=N/N=C(N)N)c(O)c1 do in these assays?
SW480 rereplic: 16.4µM*; MCF10A rerep: 4.11µM*; KB-V1 cytotox: inconclusive; KCNH2 3.1 block: -25.1; hERG WT inh: -1.2; KB-3-1 cytotox: inconclusive

How did CC1CCN(C(=O)CCCOc2cc(=O)n(C)c3ccccc23)CC1 do in these assays?
SW480 rereplic: -16.4%; MCF10A rerep: 15.2%; KB-V1 cytotox: inconclusive; KCNH2 3.1 block: -13.5; hERG WT inh: -18.5; KB-3-1 cytotox: inactive

How did Cc1ccccc1NC(=O)c1ccc([N+](=O)[O-])o1 do in these assays?
SW480 rereplic: inconclusive; MCF10A rerep: 14.6µM*; KB-V1 cytotox: inactive; KCNH2 3.1 block: 18.0; hERG WT inh: 5.0; KB-3-1 cytotox: inactive

How did O=C(c1ccc2[nH]c(=O)c(=O)[nH]c2c1)N1CCc2ccccc21 do in these assays?
SW480 rereplic: -5.1%; MCF10A rerep: -1.2%; KB-V1 cytotox: inactive; KCNH2 3.1 block: -5.2; hERG WT inh: 3.1; KB-3-1 cytotox: inactive

How did CSc1ccc(/C=N/NC(=O)CN2CCN(Cc3ccc(C)cc3)CC2)cc1 do in these assays?
SW480 rereplic: -17.6%; MCF10A rerep: 5.6%; KB-V1 cytotox: inconclusive; KCNH2 3.1 block: -113.3*; hERG WT inh: -46.7; KB-3-1 cytotox: inactive
